According to PubChem BioAssay (NCATS):
“And” between values parts separate entries of the source, which are not always exact repeats. Equal values may be shown once. Results filed as inconclusive are left out. The list shows a part of the results. The source made the active and inactive calls. Unless noted, calls follow the shape of the dose curve; as a rule, active = well fitted curve in the direction sought with a large enough effect; inconclusive = small, poorly fitted or top-dose-only effect, or another doubt; inactive = no such curve, though single readings can be large; an effect the other way counts as inactive or inconclusive. Peptide text beside a SMILES is read from it.

How the values were obtained:
[1] = qHTS Assay for Identification of Small Molecule Inducers of Hypoxia Response (AID 2120; active = well fitted curve in the direction sought with a large enough effect in the signal ratio, with a control signal flat, not every such curve was filed as active; the % refers to the signal ratio; also: 0% is about no effect)
In short: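 ME-180 HRE-bla cells plated in Opti-MEM/0.5% dialyzed FBS, rested 4-5 h, then dosed with compound titrations by pin tool. After 17 h at 37 degrees C, CCF4 dye loaded 2.5 h at RT; 460/530 nm ratio gave %Activity and AC50.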

[2] = target: DNA repair nuclease/redox regulator APEX1 (Homo sapiens) (UniProt P27695); test: qHTS Validation Assay for Inhibitors of the Human Apurinic/apyrimidinic Endonuclease 1 (APE1) (AID 1705; also: potency is read from the fitted curve at half-maximal effect;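 as to activity change, negative = inhibition: TAMRA fluorescence gain over two minutes as APE1 cuts a quenched THF abasic duplex; % is scaled to controls: 0 for no effect and ±100 for the full control effect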)
In short: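 Read-out: TAMRA fluorescence (525 nm ex, 598 nm em) from cleavage of a quenched THF abasic-site duplex, 50 nM final; activity taken as intensity change between third and first of three reads 60 s apart.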

[3] = Counterscreen for APE1 Inhibitors: Fluorescent Dye Displacement Validation Assay (AID 1707); also: potency is read from the fitted curve at half-maximal effect;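 as to activity change, negative = inhibition: plate controls were ThO with dsDNA and no compound for no effect and ThO without dsDNA for full effect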
In short: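 Thiazole Orange displacement from dsDNA: 250 nM ThO with 50 nM TAMRA-labelled abasic-site (tetrahydrofuran) duplex in 50 mM Tris-HCl pH7.5, 50mM NaCl, 2 mM MgCl2, 0.01% Tween-20. Loss of endpoint fluorescence (ex 480 nm, em 540 nm) flags DNA binders.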

[4] = target: Endonuclease 4 (Escherichia coli (strain K12)) (UniProt P0A6C1); test: Counterscreen for APE1 Inhibitors: qHTS Validation Assay for Inhibitors of Endonuclease IV (AID 1708); also: % is scaled to controls: 0 for no effect and ±100 for the full control effect
In short: (§1)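 qHTS concentration-response format; LOPAC1280 tested under APE1-screen conditions. 2 nM enzyme, 15 min compound preincubation at RT, then 50 nM TAMRA/BHQ-2 abasic substrate; kinetic fluorescence read, three reads at 60 s intervals.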

[5] = qHTS for differential inhibitors of proliferation of Plasmodium falciparum line 7G8 (AID 1815);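 also: parasite growth measured after three days of incubation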; also: potency is read from the fitted curve at half-maximal effect;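 as to activity change, negative = inhibition: plate controls were vehicle wells for no effect and reference inhibitor wells for full effect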
[6] = qHTS for differential inhibitors of proliferation of Plasmodium falciparum line GB4 (AID 1816); conditions: Potency: Plasmodium falciparum GB4 proliferation inhibition;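 also: parasite growth measured after 72 h incubation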; also: potency is read from the fitted curve at half-maximal effect;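 as to activity change, negative = inhibition: 0% = vehicle DMSO and -100% = reference inhibitor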
[7] = qHTS for differential inhibitors of proliferation of Plasmodium falciparum line W2 (AID 1883); conditions: Potency: Plasmodium falciparum W2 proliferation inhibition;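 also: parasites grown with compound for 72 h before lysis and staining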; also: potency is read from the fitted curve at half-maximal effect;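 as to activity change, negative = inhibition: 0% = vehicle wells and -100% = control inhibitor wells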
[8] = qHTS for differential inhibitors of proliferation of Plasmodium falciparum line HB3 (AID 1886); conditions: Potency: Plasmodium falciparum HB3 proliferation inhibition;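 also: parasites grown with compound for 72 h before SYBR Green readout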; also: potency is read from the fitted curve at half-maximal effect;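 as to activity change, negative = inhibition: plate controls were vehicle for no effect and reference inhibitor for full effect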
[9] = target: Ferritin light chain (Equus caballus) (UniProt P02791); test: qHTS Validation Assay for Identification of Novel General Anesthetics (AID 2323); also: potency is read from the fitted curve at half-maximal effect; as to activity change, negative = inhibition: % is scaled to controls: 0 for no effect and ±100 for the full control effect
In short: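 10 uM horse-spleen apoferritin + 1-AMA (50% saturated, PBS); cpd pin-transferred, 10 min RT. Ex 380/Em 535 nm endpoint. Activity normalized between free 1-AMA and 1-AMA/apoferritin; 4-parameter Hill fit of concentration-response.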

[10] = target: ATP-dependent DNA helicase Q1 (Homo sapiens) (UniProt P46063); test: qHTS Validation Assay for Inhibitors of RecQ-Like Dna Helicase 1 (RECQ1) (AID 2353); also: potency is read from the fitted curve at half-maximal effect;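 as to activity change, negative = inhibition: plate controls were DMSO vehicle for no effect and enzyme-free control for full effect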
In short: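 50 nM RECQ1T1 preincubated 15 min with compound in Tris pH 8.0 buffer with MgCl2, DTT, Tween-20 and 2.5 ug/ml poly(dI-dC); started with 200 nM TAMRA/BHQ-2 forked duplex and 2 mM ATP. Unwinding read as fluorescence (525/598 nm), two reads 2 h apart.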

[11] = target: RecQ-like DNA helicase BLM (Homo sapiens) (UniProt P54132); test: qHTS Validation Assay for Inhibitors of Bloom's syndrome helicase (BLM) (AID 2364); also: potency is read from the fitted curve at half-maximal effect;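 as to activity change, negative = inhibition: plate controls were DMSO vehicle for no effect and enzyme-free control for full effect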
In short: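 Forked 20-bp duplex substrate (200 nM, TAMRA/BHQ-2) plus 2 mM ATP added after 15 min compound preincubation with 50 nM enzyme, pH 8.0, poly(dI-dC) 2.5 ug/ml. Strand separation followed by fluorescence (525/598 nm) over 2 h, normalized to enzyme-free and DMSO controls.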

[12] = Cytometric Cell-Based qHTS for Inhibitors of the mTORC1 Signaling Pathway in MEF (Tsc2-/-, p53-/-) Cells (AID 2660);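 also: Tsc2 and p53 null MEFs carrying empty vector with compound for 24 h; percent of cells above a phospho-rpS6 to PI ratio cutoff in each well; plate controls were DMSO for no effect and rapamycin for full effect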
In short: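 Readout: Alexa-488 phospho-rpS6 (Ser235/236) intensity divided by PI intensity, thresholded against 7.5 nM rapamycin wells and reported as % positive cells. PI cell count served as the viability measure. Compound exposure was 24 hrs at 37 degree Celsius.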

[13] = High Content Imaging Cell-Based qHTS for Inhibitors of the mTORC1 Signaling Pathway in MEF (Tsc2-/-, p53-/-) Cells (AID 2666);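 also: percent of cells scored positive for phospho-rpS6 Ser235/236 immunostaining by imaging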
In short: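 Cells were plated, dosed with compound after 24 hrs, and incubated another 24 hrs at 37 degree Celsius. Fixed cells were immunostained for phospho-rpS6 Ser235/236 and counterstained, and the normalized signal was scored as % active cells against rapamycin and DMSO controls.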

[14] = High Content Imaging Cell-Based qHTS for Inhibitors of the mTORC1 Signaling Pathway in MEF Cells (AID 2667); also: potency is read from the fitted curve at half-maximal effect;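 as to activity change, negative = inhibition: Tsc2-/- p53-/- MEFs stably re-expressing wild-type Tsc2 exposed 24 h; plate controls were DMSO wells for no effect and rapamycin control wells for full effect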
In short: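 Immunofluorescence for rpS6 phosphorylation in MEFs of Tsc2-/-, p53-/- background rescued with WT Tsc2. Compound exposure lasted 24 hrs. Inhibition was scored against rapamycin-treated control wells.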

[15] = qHTS for differential inhibitors of proliferation of Plasmodium falciparum line 3D7 (AID 1876); also: potency is read from the fitted curve at half-maximal effect
[16] = qHTS for differential inhibitors of proliferation of Plasmodium falciparum line Dd2 (AID 1882); conditions: Potency: Plasmodium falciparum Dd2 proliferation inhibition; also: nearly all actives have a fitted effect of over 65% in size; also: potency is read from the fitted curve at half-maximal effect;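 as to activity change, negative = inhibition: plate controls were DMSO vehicle for no effect and 0.29 µM artemisinin for full effect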
In short: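 Dd2-infected erythrocytes (0.3% parasitemia, 2.5% hematocrit final) incubated with compound 72 h at 37 C, 5% CO2; lysed with saponin/Triton buffer containing SYBR Green I, incubated overnight in the dark, then read by fluorescence (485/535 nm). Normalized to 0.29 uM artemisinin and DMSO.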

[17] = qHTS for differential inhibitors of proliferation of Plasmodium falciparum line D10 (AID 1877);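 also: parasites grown with compound for 72 h before DNA staining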; also: potency is read from the fitted curve at half-maximal effect;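 as to activity change, negative = inhibition: plate controls were vehicle wells for no effect and reference inhibitor wells for full effect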
[18] = qHTS Assay for Lipid Storage Modulators (AID 1519; calls by dose curve; as to activity change, negative = inhibition: % is scaled to controls: 0 for no effect and ±100 for the full control effect); conditions: Drosophila S3 cells, BODIPY lipid droplet/cell ratio, laser cytometry, cells loaded with oleic acid; for activity change, negative = inhibition: at 57.5 µM (top of the series)
In short: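 Cells seeded at 5,000 per well were treated with compounds over a concentration series and loaded with oleic acid (400 uM, as added). Lipid droplet fluorescence (488 nm excitation, 500-530 nm channel) was read by laser-scanning cytometry and normalized to 20 uM Triacsin C.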

[19] = target: Endonuclease 4 (Escherichia coli (strain K12)) (UniProt P0A6C1); test: Counterscreen for APE1 Inhibitors: qHTS Assay for Inhibitors of Endonuclease IV (AID 2565);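 also: plate controls were uninhibited enzyme wells for no effect and no enzyme buffer wells for full effect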
In short: as §1

[20] = measured here: cell count channel max response
[21] = measured here: lipid channel max response

RecQ-like DNA helicase BLM (Homo sapiens), sequence (P54132 whole entry, looked up): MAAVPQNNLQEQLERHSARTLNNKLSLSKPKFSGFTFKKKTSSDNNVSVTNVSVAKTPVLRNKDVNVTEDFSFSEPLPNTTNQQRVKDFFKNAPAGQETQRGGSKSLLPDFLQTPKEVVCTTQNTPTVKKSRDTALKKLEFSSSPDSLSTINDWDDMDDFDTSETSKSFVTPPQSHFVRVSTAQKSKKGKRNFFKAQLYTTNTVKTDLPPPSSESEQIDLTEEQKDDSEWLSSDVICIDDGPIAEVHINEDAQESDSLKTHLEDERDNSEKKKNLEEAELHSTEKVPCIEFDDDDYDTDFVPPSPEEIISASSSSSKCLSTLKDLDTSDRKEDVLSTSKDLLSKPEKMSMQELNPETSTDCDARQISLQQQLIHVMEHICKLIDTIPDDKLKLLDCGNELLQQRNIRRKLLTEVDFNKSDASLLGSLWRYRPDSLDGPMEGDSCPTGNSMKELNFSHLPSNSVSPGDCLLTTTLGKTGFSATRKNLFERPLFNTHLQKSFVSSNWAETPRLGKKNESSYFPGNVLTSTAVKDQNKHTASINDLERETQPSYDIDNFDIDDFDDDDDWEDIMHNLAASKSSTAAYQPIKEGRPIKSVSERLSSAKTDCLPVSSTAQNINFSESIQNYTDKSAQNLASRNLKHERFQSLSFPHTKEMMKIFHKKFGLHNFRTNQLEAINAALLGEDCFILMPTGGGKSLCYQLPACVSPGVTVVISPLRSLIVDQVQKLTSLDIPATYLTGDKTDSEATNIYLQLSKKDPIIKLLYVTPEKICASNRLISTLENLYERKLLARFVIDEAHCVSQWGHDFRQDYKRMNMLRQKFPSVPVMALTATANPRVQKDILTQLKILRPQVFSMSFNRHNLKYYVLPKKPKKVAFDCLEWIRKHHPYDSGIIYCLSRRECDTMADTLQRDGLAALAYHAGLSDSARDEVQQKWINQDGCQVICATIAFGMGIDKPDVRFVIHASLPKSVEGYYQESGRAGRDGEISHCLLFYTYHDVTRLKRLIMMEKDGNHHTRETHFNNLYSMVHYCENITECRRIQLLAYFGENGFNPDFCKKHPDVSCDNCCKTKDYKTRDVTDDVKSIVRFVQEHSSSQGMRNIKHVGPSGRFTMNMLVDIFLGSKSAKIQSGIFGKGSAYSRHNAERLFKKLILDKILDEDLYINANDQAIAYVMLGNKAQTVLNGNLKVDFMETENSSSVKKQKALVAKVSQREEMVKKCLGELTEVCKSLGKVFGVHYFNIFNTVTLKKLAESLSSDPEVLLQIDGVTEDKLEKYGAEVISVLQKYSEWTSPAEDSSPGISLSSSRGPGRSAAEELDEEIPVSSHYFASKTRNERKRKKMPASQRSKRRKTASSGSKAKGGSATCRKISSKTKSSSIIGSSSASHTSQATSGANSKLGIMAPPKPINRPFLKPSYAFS
DNA repair nuclease/redox regulator APEX1 (Homo sapiens), sequence (P27695 whole entry, looked up): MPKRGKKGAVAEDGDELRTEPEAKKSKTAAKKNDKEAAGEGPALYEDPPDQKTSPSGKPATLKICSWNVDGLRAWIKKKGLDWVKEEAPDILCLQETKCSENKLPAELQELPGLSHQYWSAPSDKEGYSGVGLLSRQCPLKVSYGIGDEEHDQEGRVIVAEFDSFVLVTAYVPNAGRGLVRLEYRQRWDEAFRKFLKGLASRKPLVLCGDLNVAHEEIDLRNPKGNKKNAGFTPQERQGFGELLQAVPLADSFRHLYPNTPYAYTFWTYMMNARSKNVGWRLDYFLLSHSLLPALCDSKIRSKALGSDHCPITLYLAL
ATP-dependent DNA helicase Q1 (Homo sapiens), sequence (P46063 whole entry, looked up): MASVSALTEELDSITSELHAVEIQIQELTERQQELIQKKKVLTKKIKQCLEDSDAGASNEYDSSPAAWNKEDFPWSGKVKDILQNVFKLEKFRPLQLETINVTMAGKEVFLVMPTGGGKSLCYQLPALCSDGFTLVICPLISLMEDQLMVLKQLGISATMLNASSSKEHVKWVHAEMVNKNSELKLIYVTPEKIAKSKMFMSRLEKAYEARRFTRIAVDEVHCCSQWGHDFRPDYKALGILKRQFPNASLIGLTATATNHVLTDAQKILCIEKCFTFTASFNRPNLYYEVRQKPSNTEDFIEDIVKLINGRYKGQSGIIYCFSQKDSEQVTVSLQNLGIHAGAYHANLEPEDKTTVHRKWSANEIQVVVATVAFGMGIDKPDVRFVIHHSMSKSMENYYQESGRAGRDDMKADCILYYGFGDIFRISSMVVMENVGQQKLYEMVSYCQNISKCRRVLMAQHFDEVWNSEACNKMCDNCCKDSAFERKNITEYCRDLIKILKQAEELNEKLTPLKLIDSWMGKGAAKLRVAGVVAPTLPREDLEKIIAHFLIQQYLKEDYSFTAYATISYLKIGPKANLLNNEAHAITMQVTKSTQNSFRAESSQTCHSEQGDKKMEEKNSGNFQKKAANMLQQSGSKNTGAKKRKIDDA

NS(=O)(=O)c1cc(C(=O)O)c(NCc2ccco2)cc1Cl
inactive: outcome [1]

O=c1ccc2ccc(O)c(O)c2o1
active: Potency [2] 17.8 µM | Potency [5] 10 µM | Potency [6] 15.8 µM | Potency [7] 15.8 µM | Potency [8] 12.6 µM
inactive: Potency [3] | outcome [4] | Potency [9] | Potency [10] | Potency [11] | Potency [12] | Potency [13] | Potency [14]

OC(CN1CCN(c2cccc(Cl)c2)CC1)C(c1ccccc1)c1ccccc1 (configuration not stated)
inactive: Potency [2] | Potency [3] | Potency [9] | Potency [10] | Potency [12] | Potency [13] | Potency [14]
active: Potency [5] 14.1 µM | Potency [7] 10 µM

O=C1c2c(O)cc(O)cc2OC(c2ccc(O)c(O)c2)C1O (configuration not stated)
inactive: Potency [2] | Potency [3] | outcome [4] | Potency [16] | Potency [10] | Potency [12] | Potency [13] | Potency [14]
active: Potency [6] 15.8 µM | Potency [15] 14.1 µM | Potency [7] 12.6 µM | Potency [8] 15.8 µM

Nc1nc(OCc2ccccc2)c2[nH]cnc2n1
inactive: Potency [2] | Potency [3] | outcome [4] | Potency [5] | Potency [6] | Potency [15] | Potency [17] | Potency [16] | Potency [8] | Potency [9] | Potency [10] | Potency [12] | Potency [13] | Potency [14]

Oc1ccc2ccccc2c1SSc1c(O)ccc2ccccc12
inactive: Potency [12] | Potency [13] | Potency [14]

O=Nc1c(-c2c(O)[nH]c3cc(Br)ccc23)[nH]c2ccccc12
active: Potency [3] 20 µM | Potency [6] 2.24 µM | Potency [15] 2 µM | Potency [17] 3.98 µM | Potency [16] 7.94 µM | Potency [7] 2.24 µM | Potency [8] 2.24 µM | Potency [14] 2.33 µM
inactive: Potency [2] | Potency [10]

CCCCC(CC)COC(=O)C(C#N)=C(c1ccccc1)c1ccccc1 (configuration not stated)
inactive: outcome [1]

O=c1c(O)c(-c2ccc(O)cc2O)oc2cc(O)cc(O)c12
active: Potency [2] 5.01 µM
inactive: Potency [3] | Potency [5] | Potency [6] | Potency [15] | Potency [17] | Potency [16] | Potency [7] | Potency [8] | Potency [9] | Potency [10] | Potency [12] | Potency [13] | Potency [14]

CC1(C)C(=O)N(CCN2CCC(C(=O)c3ccc(F)cc3)CC2)c2ccccc21
inactive: Potency [2] | Potency [3] | Potency [10] | Potency [12] | Potency [13] | Potency [14]
active: Potency [5] 6.31 µM | Potency [6] 12.6 µM | Potency [15] 11.2 µM | Potency [7] 6.31 µM | Potency [8] 12.6 µM

CS(=O)(=O)OCCCCOS(C)(=O)=O
2.98%: max response [18, 20]
11.4%: max response [18, 21]
inactive: activity change, negative = inhibition [18] 1.02% | outcome [1]

COC(=O)[C@H](Cc1ccccc1)NC(=O)[C@@H](N)CC(=O)O (H-Asp-Phe-OMe)
inactive: outcome [1]

NNc1nncc2ccccc12
inactive: Potency [2] | Potency [3] | outcome [4] | Potency [6] | Potency [15] | Potency [16] | Potency [8] | Potency [9] | Potency [10] | Potency [12] | Potency [13] | Potency [14]

NCCCCNCCCN
inactive: Potency [2] | Potency [3] | outcome [4] | Potency [5] | Potency [6] | Potency [15] | Potency [17] | Potency [16] | Potency [7] | Potency [8] | Potency [9] | Potency [10] | Potency [11] | Potency [14]

CC(=O)N1CCN(c2ccc(OC[C@H]3CO[C@](Cn4ccnc4)(c4ccc(Cl)cc4Cl)O3)cc2)CC1
inactive: Potency [2] | Potency [3] | outcome [4] | Potency [10] | Potency [12] | Potency [13] | Potency [14]

CN(C)CCCC1(c2ccc(F)cc2)OCc2cc(C#N)ccc21 (configuration not stated)
-10.6%: max response [18, 20]
-12.9%: max response [18, 21]
inactive: activity change, negative = inhibition [18] 0.497% | Potency [2] | Potency [3] | outcome [4] | Potency [10] | Potency [12] | Potency [13] | Potency [14]
active: Potency [15] 10 µM | Potency [7] 2.24 µM

Nc1ccn([C@@H]2O[C@H](CO)[C@@H](O)C2O)c(=O)n1 (some centres not stated)
inactive: Potency [13]

Cc1cc(O)c2c(c1)C(=O)c1cc(O)cc(O)c1C2=O
inactive: activity change, negative = inhibition [18] -0.138% and 5.28% | outcome [4] | Potency [17] | Potency [16] | outcome [1] | Potency [10] | Potency [12] | Potency [13] | Potency [14]
55.2% and -8.66%: max response [18, 21]
55.1% and -15.9%: max response [18, 20]

Cc1cccc(C#Cc2ccccc2)n1
-2.47%: max response [18, 21]
active: Potency [7] 12.6 µM
-2.56%: max response [18, 20]
inactive: activity change, negative = inhibition [18] 0.257% | Potency [2] | Potency [3] | outcome [4] | Potency [17] | Potency [16] | Potency [10] | Potency [12] | Potency [13] | Potency [14]

Oc1ccc(-c2nc(-c3ccc(F)cc3)c(-c3ccncc3)[nH]2)cc1
active: Potency [6] 12.6 µM | Potency [15] 11.2 µM | Potency [16] 11.2 µM | Potency [7] 6.31 µM
inactive: Potency [2] | Potency [3] | Potency [9] | Potency [10] | Potency [12] | Potency [13] | Potency [14]

O=C(NCC1CCCCN1)c1cc(OCC(F)(F)F)ccc1OCC(F)(F)F (configuration not stated)
inactive: Potency [2] | Potency [3] | outcome [4] | Potency [9] | Potency [10] | Potency [11]

COc1cc2c(cc1OC)C1CC(=O)C(CC(C)C)CN1CC2 (configuration not stated)
inactive: Potency [12] | Potency [13] | Potency [14]

O=C1NC(=O)C(c2ccccc2[N+](=O)[O-])=C1Nc1ccc(O)c(Cl)c1
inactive: activity change, negative = inhibition [18] -0.486% | Potency [2] | Potency [3] | outcome [4] | Potency [17] | Potency [16] | Potency [9] | Potency [10] | Potency [12] | Potency [13] | Potency [14]
-39.8%: max response [18, 21]
-38.3%: max response [18, 20]
active: Potency [7] 17.8 µM

CC(C)c1ccc2c(c1)c(SC(C)(C)C)c(CC(C)(C)C(=O)O)n2Cc1ccc(Cl)cc1
inactive: outcome [19] | Potency [12] | Potency [13] | Potency [14]
active: Potency [2] 39.8 µM | Potency [5] 5.01 µM | Potency [6] 5.01 µM | Potency [15] 6.31 µM | Potency [17] 12.6 µM | Potency [16] 12.6 µM | Potency [7] 3.16 µM | Potency [8] 11.2 µM | Potency [11] 28.2 µM

CNC[C@H](O)c1ccc(O)c(O)c1
active: Potency [7] 14.1 µM | Potency [14] 26.1 µM
inactive: Potency [2] | Potency [3] | outcome [4] | Potency [9] | Potency [10] | Potency [12] | Potency [13]

C[C@H](Cc1ccc(O)c(O)c1)[C@@H](C)Cc1ccc(O)c(O)c1
active: Potency [5] 3.98 µM | Potency [6] 5.01 µM | Potency [15] 12.6 µM | Potency [17] 12.6 µM | Potency [7] 10 µM | Potency [8] 14.1 µM | Potency [9] 12.6 µM | Potency [10] 11.2 µM
inactive: Potency [2] | outcome [4] | Potency [12] | Potency [13] | Potency [14]
